Laboratory results taken from the supplement of paper PMC12494721.
Counter-ions that a name gives are not always drawn.

Assays:
Settings in all cases: incubation time: 27 h, anaerobic, 37 °C;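 for the amine columns active = adjusted P below 0.05 in both replicates with a change the same way and a mean fold change under 0.8 or over 1.25; inactive = the rest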
[1] = system: Clostridium sporogenes DSM 1664; assay: growth (OD595) fold change vs plate DMSO controls (fold change (ratio)); higher = more growth
Method in brief: (§1)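 Anaerobic 27 h, 37 °C mGAM 96-well cultures were shaken, then read for absorbance at 595 nm. Values were blank-subtracted and corrected for compound background using 20 µM compound solutions in water. A calibration factor of 5 converted them to OD. Growth is the fold change versus the median of plate DMSO controls. Fold changes above 1.5 were set to NA, and values are the mean of 2 biological replicates.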

Escherichia coli IAI1 [2] = assay: as above
Method in brief: as §1

[3] = system: Klebsiella aerogenes DSM 30053; assay: as above
Method in brief: as §1

[4] = system: Ruminococcus gnavus DSM 108212; assay: as above
Method in brief: as §1

[5] = system: Klebsiella aerogenes DSM 30053; assay: fold change of Histamine concentration vs plate DMSO controls (fold change (ratio)); higher = more amine produced, active = hit call of the paper (significant change in both replicates, either direction)
Method in brief: (§2)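 Anaerobic mGAM cultures of four gut bacterial strains were grown at 37 °C for 27 h in 80 µL wells, starting at OD 0.1 before 1:1 dilution. Compounds were at 20 µM final (sweeteners 50 µM). Whole cultures were extracted with cold acetonitrile/methanol containing 0.1% formic acid and centrifuged. Amines were quantified by LC–triple-quadrupole MS (dynamic MRM) against external calibration curves and drift-corrected within batch. Each value is the fold change versus plate DMSO controls, averaged over 2 biological replicates.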

[6] = system: Clostridium sporogenes DSM 1664; assay: fold change of Tryptamine concentration vs plate DMSO controls (fold change (ratio)); higher = more amine produced, active = hit call of the paper (significant change in both replicates, either direction)
Method in brief: as §2

[7] = system: Ruminococcus gnavus DSM 108212; assay: as above
Method in brief: as §2

Escherichia coli IAI1 [8] = assay: fold change of Putrescine concentration vs plate DMSO controls (fold change (ratio)); higher = more amine produced, active = hit call of the paper (significant change in both replicates, either direction)
Method in brief: as §2

[9] = system: Klebsiella aerogenes DSM 30053; assay: as above
Method in brief: as §2

Escherichia coli IAI1 [10] = assay: fold change of Cadaverine concentration vs plate DMSO controls (fold change (ratio)); higher = more amine produced, active = hit call of the paper (significant change in both replicates, either direction)
Method in brief: as §2

[11] = system: Klebsiella aerogenes DSM 30053; assay: as above
Method in brief: as §2

[12] = system: Ruminococcus gnavus DSM 108212; assay: fold change of 2-Phenylethylamine concentration vs plate DMSO controls (fold change (ratio)); higher = more amine produced, active = hit call of the paper (significant change in both replicates, either direction)
Method in brief: as §2

Row | SMILES | growth [1] | growth (Escherichia coli IAI1 [2]) | growth [3] | growth [4] | fold change of Histamine concentration [5] | fold change of Tryptamine concentration [6] | fold change of Tryptamine concentration [7] | fold change of Putrescine concentration (Escherichia coli IAI1 [8]) | fold change of Putrescine concentration [9] | fold change of Cadaverine concentration (Escherichia coli IAI1 [10]) | fold change of Cadaverine concentration [11] | fold change of 2-Phenylethylamine concentration [12]
1 | OC[C@H]1O[C@@H](n2cnc3cncnc32)[C@H](O)[C@@H]1O [Nebularine] (20 µM) | 0.985 | 0.971 | 1.01 | 0.831 | 0.982 (inactive) | 0.874 (inactive) | 0.943 (inactive) | 0.795 (inactive) | 1.01 (inactive) | 0.943 (inactive) | 0.998 (inactive) | 0.946 (inactive)
2 | CCOc1nc2cccc(C(=O)O)c2n1Cc1ccc(-c2ccccc2-c2nnn[nH]2)cc1 [Candesartan] (20 µM) | 1.16 | 0.982 | 1.01 | 1.19 | 0.965 (inactive) | 1.04 (inactive) | 0.975 (inactive) | 0.981 (inactive) | 1 (inactive) | 1.03 (inactive) | 1.01 (inactive) | 0.947 (inactive)
3 | C#C[C@]1(OC(C)=O)CC[C@H]2[C@@H]3CCC4=CC(=NO)CC[C@@H]4[C@H]3CC[C@@]21CC (mixture of isomers) [Norgestimate] (20 µM) | 1.25 | 0.998 | 1.01 | 0.991 | 1.01 (inactive) | 0.656 (inactive) | 0.888 (inactive) | 1.05 (inactive) | 0.985 (inactive) | 1.02 (inactive) | 0.993 (inactive) | 0.905 (inactive)
4 | CC(C(=O)O)c1cccc(C(=O)c2ccccc2)c1 (centres undefined) [Ketoprofen] (20 µM) | 0.99 | 1.04 | 0.993 | 0.957 | 1.03 (inactive) | 0.984 (inactive) | 1.06 (inactive) | 1.1 (inactive) | 1.01 (inactive) | 1.02 (inactive) | 0.995 (inactive) | 1.12 (inactive)
5 | CC(=O)N[C@@H](CS)C(=O)O [Acetylcysteine] (20 µM) | 0.935 | 1.07 | 0.967 | 0.985 | 1.14 (inactive) | 1.07 (inactive) | 0.993 (inactive) | 1.03 (inactive) | 1.02 (inactive) | 1.02 (inactive) | 0.987 (inactive) | 1 (inactive)
6 | NCCCCCC(=O)O [Aminocaproic acid] (20 µM) | 0.927 | 1.04 | 1.04 | 1.06 | 0.969 (inactive) | 1.08 (inactive) | 1.04 (inactive) | 1.11 (inactive) | 0.996 (inactive) | 0.983 (inactive) | 1.02 (inactive) | 1.09 (inactive)
7 | CCCOC(=O)NCCCN(C)C (20 µM) | 1.08 | 0.981 | 0.968 | 1.17 | 1.06 (inactive) | 1.05 (inactive) | 1.09 (inactive) | 0.952 (inactive) | 0.821 (inactive) | 0.93 (inactive) | 1.05 (inactive) | 1.22 (inactive)
8 | Clc1ccc(Cn2c(CN3CCCC3)nc3ccccc32)cc1 [Clemizole hydrochloride] (20 µM) | 1.15 | 1.01 | 1.05 | 0.643 | 0.939 (inactive) | 1.11 (inactive) | 0.858 (inactive) | 0.882 (inactive) | 0.958 (inactive) | 1.41 (active) | 1.01 (inactive) | 0.968 (inactive)
9 | CCCCCOC(=O)Nc1nc(=O)n([C@@H]2O[C@H](C)[C@@H](O)[C@H]2O)cc1F [Capecitabine] (20 µM) | 1.12 | 0.991 | 1.07 | 0.98 | 0.921 (inactive) | 0.982 (inactive) | 1.03 (inactive) | 0.993 (inactive) | 0.99 (inactive) | 1.01 (inactive) | 1 (inactive) | 1.06 (inactive)
10 | Nc1ccc(S(=O)(=O)Nc2ccnn2-c2ccccc2)cc1 [Sulfaphenazole] (20 µM) | 1.01 | 1.11 | 1.04 | 1.11 | 0.99 (inactive) | 0.977 (inactive) | 0.994 (inactive) | 1.04 (inactive) | 1.03 (inactive) | 1.04 (inactive) | 1.02 (inactive) | 0.95 (inactive)
11 | Fc1ccc(C(c2ccc(F)cc2)N2CCN(C/C=C/c3ccccc3)CC2)cc1 [Flunarizine dihydrochloride] (20 µM) | 1.15 | 1.05 | 1.1 | 0.897 | 0.894 (inactive) | 1.05 (inactive) | 0.851 (inactive) | 1.07 (inactive) | 0.981 (inactive) | 0.979 (inactive) | 1.04 (inactive) | 0.977 (inactive)
12 | CC1(C)S[C@@H]2[C@H](NC(=O)[C@H](C(=O)O)c3ccsc3)C(=O)N2[C@H]1C(=O)O [Ticarcillin sodium] (20 µM) | 0 | 1.22 | 1.02 | 0 | 1.04 (inactive) | 0.0277 (active) | 0.0454 (active) | 1.21 (inactive) | 1.02 (inactive) | 1.44 (active) | 0.996 (inactive) | 0.0536 (active)
13 | CC(CN(C)C)C(C)(O)Cc1ccc(Cl)cc1 (centres undefined) [Clobutinol hydrochloride] (20 µM) | 0.926 | 1.01 | 1.02 | 1.26 | 1.03 (inactive) | 1.02 (inactive) | 0.975 (inactive) | 0.975 (inactive) | 0.997 (inactive) | 0.965 (inactive) | 0.988 (inactive) | 0.988 (inactive)
14 | CN(C)CCOC1=Cc2ccccc2Sc2ccc(Cl)cc21 [Zotepine] (20 µM) | 1.11 | 1.07 | 1.05 | 1.34 | 1 (inactive) | 1.01 (inactive) | 0.902 (inactive) | 1.08 (inactive) | 0.99 (inactive) | 1.05 (inactive) | 0.993 (inactive) | 0.924 (inactive)
15 | Clc1ccc(CCC(Cn2ccnc2)Sc2c(Cl)cccc2Cl)cc1 (centres undefined) [Butoconazole nitrate] (20 µM) | 1.12 | 1.02 | 0.995 | 0.621 | 1.01 (inactive) | 1.07 (inactive) | 0.514 (active) | 0.997 (inactive) | 0.992 (inactive) | 0.995 (inactive) | 0.989 (inactive) | 0.623 (active)
16 | CC#C[C@]1(O)CC[C@H]2[C@@H]3CCC4=CC(=O)CCC4=C3[C@@H](c3ccc(N(C)C)cc3)C[C@@]21C [Mifepristone] (20 µM) | 1.19 | 0.971 | 0.986 | 1.09 | 1.02 (inactive) | 0.911 (inactive) | 0.975 (inactive) | 1.01 (inactive) | 1.02 (inactive) | 1.01 (inactive) | 0.998 (inactive) | 0.902 (inactive)
17 | C[C@]12CC[C@@H]3c4ccc(OS(=O)(=O)O)cc4CC[C@H]3[C@@H]1CCC2=O [Estropipate piperazine salt] (20 µM) | 1.04 | 1.01 | 1.01 | 1.21 | 0.996 (inactive) | 0.974 (inactive) | 0.96 (inactive) | 1.04 (inactive) | 0.985 (inactive) | 0.947 (inactive) | 0.993 (inactive) | 0.89 (inactive)
18 | CC[C@@H](CO)NCCN[C@@H](CC)CO [Ethambutol dihydrochloride] (20 µM) | 0.97 | 1.02 | 1.01 | 0.965 | 0.958 (inactive) | 0.996 (inactive) | 1.04 (inactive) | 1.05 (inactive) | 0.987 (inactive) | 0.954 (inactive) | 1.01 (inactive) | 1.09 (inactive)
19 | COc1cc2nc(N3CCN(C(=O)C4CCCO4)CC3)nc(N)c2cc1OC (centres undefined) [Terazosin hydrochloride] (20 µM) | 1.07 | 1.02 | 1 | 0.977 | 1.08 (inactive) | 1.03 (inactive) | 0.952 (inactive) | 0.936 (inactive) | 1.03 (inactive) | 1 (inactive) | 1.01 (inactive) | 0.948 (inactive)
20 | Cc1nc2n(c(=O)c1CCN1CCC(c3noc4cc(F)ccc34)CC1)CCCC2 [Risperidone] (20 µM) | 1 | 1 | 1 | 1.02 | 1.04 (inactive) | 0.962 (inactive) | 0.931 (inactive) | 1.33 (inactive) | 1.05 (inactive) | 0.952 (inactive) | 1.01 (inactive) | 0.878 (inactive)
21 | CC1(C)O[C@@H]2[C@@H](CO[C@@]3(COS(N)(=O)=O)OC(C)(C)O[C@@H]23)O1 [Topiramate] (20 µM) | 0.915 | 0.972 | 0.997 | 1.06 | 1 (inactive) | 0.998 (inactive) | 0.947 (inactive) | 1.01 (inactive) | 0.98 (inactive) | 1.01 (inactive) | 0.989 (inactive) | 0.951 (inactive)
22 | CN(C)c1ccc(O)c2c1C[C@H]1C[C@H]3[C@H](N(C)C)C(=O)C(C(N)=O)=C(O)[C@@]3(O)C(=O)C1=C2O [Minocycline hydrochloride] (20 µM) | 0.0113 | 0.0671 | 0.394 | 0.158 | 0.996 (inactive) | 0.0198 (active) | 0.14 (active) | 0.287 (active) | 0.866 (inactive) | 0.278 (active) | 0.681 (active) | 0.142 (active)
